Over roughly 33,000 sequences, “E-score (-0.5 to 0.5)” has its median near -0.035; the highest 2% begin near 0.35. The full list was thinned out, with the highest values kept by preference.

This assay has as its target T1, Pdr3 (UniProt P33200).
T1 sequence: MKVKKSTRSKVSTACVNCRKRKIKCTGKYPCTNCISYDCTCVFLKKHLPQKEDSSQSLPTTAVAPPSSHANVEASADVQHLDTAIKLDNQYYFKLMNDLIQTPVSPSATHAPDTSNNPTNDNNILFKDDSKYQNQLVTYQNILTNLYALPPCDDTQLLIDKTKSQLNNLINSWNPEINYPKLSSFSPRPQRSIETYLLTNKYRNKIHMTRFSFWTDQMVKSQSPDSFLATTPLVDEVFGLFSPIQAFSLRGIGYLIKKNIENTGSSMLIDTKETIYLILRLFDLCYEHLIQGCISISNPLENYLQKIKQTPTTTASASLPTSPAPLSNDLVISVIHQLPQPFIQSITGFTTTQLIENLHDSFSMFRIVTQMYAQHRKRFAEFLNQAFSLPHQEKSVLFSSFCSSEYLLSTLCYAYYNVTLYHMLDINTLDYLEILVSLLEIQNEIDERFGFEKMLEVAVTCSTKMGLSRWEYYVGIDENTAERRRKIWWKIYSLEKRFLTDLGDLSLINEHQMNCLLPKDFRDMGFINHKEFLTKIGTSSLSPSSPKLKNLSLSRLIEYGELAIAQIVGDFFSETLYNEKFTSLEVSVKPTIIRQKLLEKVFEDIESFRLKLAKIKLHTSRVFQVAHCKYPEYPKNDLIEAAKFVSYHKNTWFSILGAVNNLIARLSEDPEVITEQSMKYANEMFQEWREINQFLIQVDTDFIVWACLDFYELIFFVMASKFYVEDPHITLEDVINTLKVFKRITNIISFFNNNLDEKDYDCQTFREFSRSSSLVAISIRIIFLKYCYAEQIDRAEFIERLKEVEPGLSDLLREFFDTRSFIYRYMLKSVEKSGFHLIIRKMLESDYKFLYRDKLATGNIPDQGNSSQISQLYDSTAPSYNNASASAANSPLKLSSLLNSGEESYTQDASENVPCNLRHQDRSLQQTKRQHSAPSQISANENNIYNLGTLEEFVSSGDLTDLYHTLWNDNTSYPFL
Briefly: PBM E-score (8-mer binding enrichment) (E-score (-0.5 to 0.5)); higher = stronger / more preferred TF binding. Particulars: protein concentration: 200 nM; construct: GST-full length. The method in brief: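 Detection of bound protein used fluorescent anti-GST, with scans normalised by masliner. The proteins were GST-tagged yeast transcription factors applied at about 100-200 nM to universal all-10-mer Agilent arrays made double-stranded by primer extension. Each ungapped eight-base word, pooled with its reverse complement, was scored with an E-score from the Universal PBM Analysis Suite.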
As for CCCGCGGC, the “PBM E-score” value worked out at 0.488.

For the sequence CCCGCCGA, the “PBM E-score” value came to 0.305.

Regarding AGGAAGAC, the “PBM E-score” value was -0.246.

Consider ATCCCCGG, for which the “PBM E-score” value amounted to 0.386.

Take CTCCGGTA: the “PBM E-score” value is 0.321.

Take GTGGAAGA: the “PBM E-score” value is -0.0507.

As for ACTCCGCA, the “PBM E-score” value is 0.154.

On to CCCCGGAA, for which the “PBM E-score” value worked out at 0.421.

On to CGAACGAA, for which the “PBM E-score” value was 0.0784.

Take AGGCAGCA: the “PBM E-score” value was -0.0599.

Consider ACCGCCGA, for which the “PBM E-score” value is 0.103.

As to CGGTGTAG, the “PBM E-score” value was -0.0315.

For the sequence GGAACGCA, the “PBM E-score” value was found to be 0.275.

With AGGGGAAC, the “PBM E-score” value came to -0.0871.

As to CCACTCTA, the “PBM E-score” value stood at -0.0753.

Consider CGTTGCCC, for which the “PBM E-score” value was 0.101.

As to CCGGAAGC, the “PBM E-score” value stood at 0.444.

For AACGTGAT, the “PBM E-score” value stood at -0.0792.

With CTCGCGCA, the “PBM E-score” value is -0.029.

Regarding AGCGGTCC, the “PBM E-score” value amounted to 0.0698.

GATCTACC: the “PBM E-score” value turned out to be 0.00285.

GTGGGAAC: the “PBM E-score” value is -0.0738.

For AACGCGGT, the “PBM E-score” value was 0.1.

Regarding CCTCGGAG, the “PBM E-score” value is 0.283.

For the sequence GCTACGAC, the “PBM E-score” value is 0.0127.

With CCCCGGAG, the “PBM E-score” value is 0.355.

CGCCCGGA: the “PBM E-score” value is 0.396.

Turning to CATCCCCA, the “PBM E-score” value was found to be -0.0591.

For the sequence TAGCCGGA, the “PBM E-score” value turned out to be 0.372.

Consider AGCGGGCA, for which the “PBM E-score” value came to -0.048.

As to CAGGAACG, the “PBM E-score” value is -0.0257.

For ACAGTTCC, the “PBM E-score” value was 0.387.

For the sequence GGCACCCC, the “PBM E-score” value is -0.0993.

For the sequence CCGGTGTA, the “PBM E-score” value was 0.153.

For GAGACTCC, the “PBM E-score” value was found to be 0.0113.

Consider CGAGAGGC, for which the “PBM E-score” value is -0.119.

Consider CGGATAAA, for which the “PBM E-score” value is 0.383.

As to ATTGGGCA, the “PBM E-score” value is -0.131.

As to CCGGAAAA, the “PBM E-score” value worked out at 0.44.

With CGATCTTC, the “PBM E-score” value was 0.0584.

For the sequence ACAATAGT, the “PBM E-score” value came to -0.0518.

For the sequence CTGGAATC, the “PBM E-score” value came to 0.02.

Regarding AGTTCCGC, the “PBM E-score” value was determined as 0.467.

Consider CTCCGGTC, for which the “PBM E-score” value was 0.328.

ATTCCGAA: the “PBM E-score” value is 0.436.

Regarding ATTGGCGA, the “PBM E-score” value worked out at -0.2.

Consider CACCGGGA, for which the “PBM E-score” value was found to be 0.272.

Regarding CAATCCGA, the “PBM E-score” value came to 0.271.

Take CGCACGGC: the “PBM E-score” value amounted to 0.142.

In the case of ATTGTGGC, the “PBM E-score” value is 0.0289.

On to CGGAGCAC, for which the “PBM E-score” value turned out to be 0.297.

Take AATCCGAA: the “PBM E-score” value was 0.0894.

For CGAGCGCG, the “PBM E-score” value came to 0.273.

In the case of GTCAGAAC, the “PBM E-score” value is -0.132.

For the sequence AATTCCCA, the “PBM E-score” value is -0.171.

As to ACTTCCCC, the “PBM E-score” value is -0.132.

ACGTTACG: the “PBM E-score” value was -0.211.

As for AAAAGAGT, the “PBM E-score” value was -0.208.

Take AAGTTCCT: the “PBM E-score” value was determined as 0.0364.

For CGGAGATA, the “PBM E-score” value was 0.386.

Consider ATGGTCCA, for which the “PBM E-score” value was -0.203.

For the sequence AGGCGCCG, the “PBM E-score” value turned out to be 0.161.

For the sequence CACTCCTA, the “PBM E-score” value is -0.112.

On to CGACGGAC, for which the “PBM E-score” value worked out at 0.342.

As to GGCAGCCA, the “PBM E-score” value worked out at 0.0184.

With ATCCGCCG, the “PBM E-score” value amounted to 0.387.

In the case of AAGCGGAT, the “PBM E-score” value was 0.309.

On to TAAGCACA, for which the “PBM E-score” value stood at 0.108.

Regarding CAGGGCAA, the “PBM E-score” value turned out to be 0.0442.

For the sequence GCTTTCAC, the “PBM E-score” value came out at -0.107.

Turning to CAGCCGGA, the “PBM E-score” value was determined as 0.398.

As for AAGAGCAG, the “PBM E-score” value was -0.0681.

Regarding ATGTCCGG, the “PBM E-score” value is 0.375.

On to ATCCGTGG, for which the “PBM E-score” value came to 0.428.

In the case of GACCAATA, the “PBM E-score” value stood at -0.0553.

On to CCGGACGG, for which the “PBM E-score” value worked out at 0.396.

In the case of GGTTCTGA, the “PBM E-score” value is -0.109.

On to GCCTCGGA, for which the “PBM E-score” value was determined as 0.308.

Regarding GCCCGGCA, the “PBM E-score” value was determined as 0.225.

Regarding AGTATGCC, the “PBM E-score” value was -0.0201.

As to ACAACGGA, the “PBM E-score” value stood at 0.375.

On to AGCCTTTA, for which the “PBM E-score” value was -0.193.

As to CCCGGATC, the “PBM E-score” value was found to be 0.419.

For the sequence AAATTGCG, the “PBM E-score” value was 0.0648.

As to GTATCTGA, the “PBM E-score” value is -0.146.

In the case of CGCCAGTA, the “PBM E-score” value came out at 0.00965.

These data come from the supplement of paper PMC3334620.
